Drawing on PubChem BioAssay (EPA / NIEHS), this text covers AC50 and outcome for five compounds.

Records with an inconclusive call do not appear. Active and inactive are the calls of the source. Rule for the calls: active = hit-call score of the fitted dose curve at least 0.9, where 1 is the maximum; inconclusive = response in the unintended direction; inactive = score below 0.9.

The target in the assay is human Phosphatase and Tensin Homolog (PTEN), PTEN (gene 5728) (UniProt P60484). Description: NVS_ENZ_hPTEN: NovaScreen (NVS) Enzymatic Assay for human Phosphatase and Tensin Homolog (PTEN) (AID 2283203). On the procedure: NVS_ENZ_hPTEN is a biochemical, single-readout assay that uses extracted gene-proteins in a cell-free assay. Measurements were taken 1 hour after chemical dosing in a 384-well plate.NVS_ENZ_hPTEN is one of one assay component(s) measured or calculated from the NVS_ENZ_hPTEN assay. It is designed to make measurements of enzyme activity, a form of enzyme reporter, as detected with fluorescence intensity signals by Fluorescence and electrophoretic mobility shift technology.Data from the assay component NVS_ENZ_hPTEN was analyzed into 1 assay endpoint. This assay endpoint, NVS_ENZ_hPTEN, was analyzed in the positive analysis fitting direction relative to DMSO as the negative control and baseline of activity. Using a type of enzyme reporter, loss-of-signal activity can be used to understand changes in the enzymatic activity as they relate to the gene PTEN. Furthermore, this assay endpoint can be referred to as a primary readout, because this assay has produced multiple assay endpoints where this one serves a enzymatic activity function. To generalize the intended target to other relatable targets, this assay endpoint is annotated to the phosphatase intended target family, where the subfamily is dual-specific phosphatase.
Sequence of human Phosphatase and Tensin Homolog (PTEN), PTEN (gene 5728) (P60484 whole entry, looked up): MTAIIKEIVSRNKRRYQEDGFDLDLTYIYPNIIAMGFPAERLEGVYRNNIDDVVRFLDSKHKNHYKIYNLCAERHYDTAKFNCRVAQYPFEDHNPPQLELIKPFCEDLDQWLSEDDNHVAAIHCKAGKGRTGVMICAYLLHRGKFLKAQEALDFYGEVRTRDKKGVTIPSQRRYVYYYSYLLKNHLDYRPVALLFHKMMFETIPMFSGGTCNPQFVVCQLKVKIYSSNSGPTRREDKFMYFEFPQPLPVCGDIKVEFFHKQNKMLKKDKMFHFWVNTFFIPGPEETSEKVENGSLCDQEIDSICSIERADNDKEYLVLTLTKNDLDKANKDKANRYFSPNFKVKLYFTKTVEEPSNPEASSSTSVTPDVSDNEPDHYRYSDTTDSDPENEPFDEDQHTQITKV
Binding assays used specific radioligands (tritiated, iodinated) with non-radioactive competitive displacement ligands in agonist or antagonist protocols (as indicated) and various reference compounds and inhibitors to titrate specific binding to receptors and transporters. Most enzyme assays (CYPs, kinases, phosphatases, proteases, HDACs) used recombinant protein and specific substrates (fluorescence mostly, some colorimetric and radioactive) and inhibitors, followed by a biochemical separation of substrate and product. All assays for the biochemical HTS were initially run in duplicate at a single concentration (10 uM for CYP450 assays and 25 uM for all others). […] Each assay was run with positive and negative controls, and concurrent controls on every plate. The follow-up (secondary) screen tested active chemical-pairs in concentration series, as well as a few additional assays not tested in the primary screen, some selected negative inactives, and several cases re-run in the concentration series for confirmatory purposes.
`N#CCc1ccc(Cl)cc1`: the AC50 (usually the concentration giving half of the maximal activity seen) was 1320 nM (active).
Consider `COP(=S)(OC)Oc1cc(Cl)c(Cl)cc1Cl`, for which the compound was classed as inactive.
Consider `O=C(c1ccccc1)C(Cl)Cl`, for which the half-maximal activity concentration (AC50) was 14100 nM (active).
The same measure, in the same setting: the same measure for `CN(CCCC(=O)c1cccnc1)N=O`: 2.29 nM (active).
Take `COC[C@H](C)N(C(=O)CCl)c1c(C)csc1C`: the call was inactive.
